# Results: PubChem BioAssay (NCATS)
# A number with no mark means an inactive call. Inconclusive results are not listed. A call without a number means that no potency is given here. Calls of active or inactive are those of the source. Unless noted, calls follow the shape of the dose curve; as a rule, active = well fitted curve in the direction sought with a large enough effect; inconclusive = small, poorly fitted or top-dose-only effect, or another doubt; inactive = no such curve, though single readings can be large; an effect the other way counts as inactive or inconclusive.
# Experiments:
# [1] = AP1 Signaling Pathway (AID 357; active = well fitted curve in either direction with a large enough effect, not every such curve was filed as active)
# How it was run: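 ME-180 cells with beta-lactamase reporter under AP-1 response element, stimulated with EC50 EGF; compounds tested in titration series, 5 h at 37 °C. CCF4 substrate added 2.5 h at room temperature; 460/530 nm emission ratio gave %activity and AC50.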
# [2] = Stat Signaling Pathway (AID 446; active = well fitted curve in either direction with a large enough effect, not every such curve was filed as active;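 also: ME-180 cervical cancer cells given 40 pM IL-6 alongside compound; SIE-controlled beta-lactamase reporter measured as 460/530 nm FRET emission ratio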)
# How it was run: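 Reporter line: ME-180 cervical carcinoma, SIE-beta-lactamase. Treatment: compound with 40 pM IL-6, 5 hrs, 37 C, in low-serum OPTI-MEM with 10 mM HEPES pH 7.3. Detection: 460/530 nm fluorescence.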
# [3] = target: 3',5'-cyclic-AMP phosphodiesterase 4B (Homo sapiens) (UniProt Q07343); test: qHTS Assay for Inhibitors of PDE-IV (AID 607; active = well fitted activation curve with a large enough effect in the main read-out, with a control signal flat, not every such curve was filed as active)
# Chain of 3',5'-cyclic-AMP phosphodiesterase 4B (Homo sapiens) (Q07343 whole entry, looked up): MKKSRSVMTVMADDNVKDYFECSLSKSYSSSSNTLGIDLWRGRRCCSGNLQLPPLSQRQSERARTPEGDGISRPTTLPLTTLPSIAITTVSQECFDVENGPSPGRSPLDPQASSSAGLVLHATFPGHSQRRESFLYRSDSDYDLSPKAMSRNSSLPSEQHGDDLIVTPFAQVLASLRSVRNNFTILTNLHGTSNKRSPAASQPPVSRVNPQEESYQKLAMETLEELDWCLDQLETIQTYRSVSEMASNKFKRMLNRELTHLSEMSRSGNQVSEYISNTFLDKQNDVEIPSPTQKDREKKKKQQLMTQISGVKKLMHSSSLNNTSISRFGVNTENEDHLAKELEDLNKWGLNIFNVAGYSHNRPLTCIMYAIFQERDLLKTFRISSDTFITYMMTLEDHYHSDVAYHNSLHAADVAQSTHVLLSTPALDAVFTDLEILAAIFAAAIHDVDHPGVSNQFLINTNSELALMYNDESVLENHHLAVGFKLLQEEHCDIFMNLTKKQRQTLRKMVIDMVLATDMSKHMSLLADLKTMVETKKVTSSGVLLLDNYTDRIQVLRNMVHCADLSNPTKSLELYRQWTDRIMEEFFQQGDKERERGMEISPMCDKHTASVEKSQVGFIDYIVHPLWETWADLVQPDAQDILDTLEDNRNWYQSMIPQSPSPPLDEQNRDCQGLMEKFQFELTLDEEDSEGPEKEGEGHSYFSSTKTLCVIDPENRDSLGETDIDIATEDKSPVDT
# How it was run: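 Cell-based read-out of cAMP via a modified cyclic nucleotide-gated channel and membrane potential dye (535/590 nm) in HEK293 cells expressing PDE4 endogenously. Compounds tested up to 22.9 uM final; 100 uM RO 20-1724 reference.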
# [4] = NFAT Signaling Pathway (AID 444; active = well fitted curve in either direction with a large enough effect, not every such curve was filed as active;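 also: carbachol stimulus at about its EC50 of 1 µM final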); conditions: Jurkat NFAT-bla M1, carbachol, beta-lactamase ratio, 5 h; at 17.2 µM (top of the series) unless noted
# How it was run: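 Read-out: CCF4 FRET ratio (460 nm/530 nm) after 1 h RT dye loading, used for %activity and AC50 from titration series. Cells: Jurkat NFAT-β-lactamase/M1 line, treated with compound plus 1 uM carbachol for 5 h, 37 °C.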
# [5] = S16 Schwann cell PMP22 intronic element firefly luciferase assay (AID 624032); also: nearly all actives have a fitted effect of over 30% in size
# How it was run: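 Luciferase reporter of PMP22 intronic-element expression in stably transfected S16 rat Schwann cells, read by ONE-Glo luminescence after 24 h compound exposure at 37 C. Activity scaled between DMSO (0%) and positive-control PTC124; concentration-effect curves quality-classified.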
# [6] = S16 Schwann cell PMP22 intronic element beta-lactamase assay (AID 624044; calls by dose curve; also: nearly all actives have a fitted effect of over 15% in size)
# How it was run: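 Rat S16 Schwann cells with beta-Lac driven by a PMP22 intronic element, compound-treated 24 h at 37 °C. LiveBLAzer FRET B/G read: 460 nm normalized to potassium clavulanate vs DMSO; 535 nm FRET as viability; concentration-effect curves classified.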
# [7] = test system: CP203; test: qHTS profiling for inhibitors of Plasmodium falciparum proliferation (AID 504749); also: nearly all actives have a fitted effect of over 60% in size; also: potency is read from the fitted curve at half-maximal effect; conditions: P. falciparum in erythrocytes, SYBR Green DNA, 72 h; series mostly up to 12.8 µM
# How it was run: (§1)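 Three-day growth assay of blood-stage parasites in erythrocytes (0.3% parasitemia, 2.5% hematocrit) at 37 C, 5% CO2, quantified by SYBR Green DNA staining after overnight detergent lysis.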
# [8] = test system: CP260; test: as above; conditions: P. falciparum in erythrocytes, SYBR Green DNA, 72 h; series mostly up to 12.8 µM
# How it was run: as §1
# [9] = test system: CP335; test: as above; conditions: P. falciparum in erythrocytes, SYBR Green DNA, 72 h; series mostly up to 12.8 µM
# How it was run: as §1
# [10] = test system: DIV14; test: as above; conditions: P. falciparum in erythrocytes, SYBR Green DNA, 72 h; series mostly up to 12.8 µM
# How it was run: as §1
# [11] = test system: W2; test: as above; conditions: P. falciparum in erythrocytes, SYBR Green DNA, 72 h; series mostly up to 12.8 µM
# How it was run: as §1
# [12] = target: Cytochrome P450 3A4 (Homo sapiens) (UniProt P08684); test: qHTS Assay for Activators of Cytochrome P450 3A4 (AID 885); also: nearly all actives have a fitted effect of over 65% in size
# Chain of Cytochrome P450 3A4 (Homo sapiens) (P08684 whole entry, looked up): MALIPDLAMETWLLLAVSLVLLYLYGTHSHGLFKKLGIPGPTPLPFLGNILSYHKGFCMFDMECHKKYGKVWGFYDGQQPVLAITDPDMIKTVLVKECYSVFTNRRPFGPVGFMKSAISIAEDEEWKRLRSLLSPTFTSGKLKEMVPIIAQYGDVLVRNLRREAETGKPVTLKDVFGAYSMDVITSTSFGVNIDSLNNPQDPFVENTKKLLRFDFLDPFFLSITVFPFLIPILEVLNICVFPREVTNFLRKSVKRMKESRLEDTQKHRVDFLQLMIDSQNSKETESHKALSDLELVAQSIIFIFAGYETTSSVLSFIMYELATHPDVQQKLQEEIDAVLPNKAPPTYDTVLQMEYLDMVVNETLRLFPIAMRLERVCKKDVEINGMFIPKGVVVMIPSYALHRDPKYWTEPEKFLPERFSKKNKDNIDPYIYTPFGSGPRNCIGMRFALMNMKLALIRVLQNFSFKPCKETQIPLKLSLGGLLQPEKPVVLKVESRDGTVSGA
# How it was run: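 Signal was normalized against complete inhibition by 57 uM ketoconazole. The reaction used 20nM CYP3A4 with 25uM Luciferin-PPXE, 10-min compound preincubation and a 60-min NADPH-supported step at RT.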
# [13] = target: Cytochrome P450 2D6 (Homo sapiens) (UniProt P10635); test: qHTS Assay for Inhibitors and Substrates of Cytochrome P450 2D6 (AID 891); also: potency is read from the fitted curve at half-maximal effect; nearly all actives have a fitted effect of over 60% in size
# Chain of Cytochrome P450 2D6 (Homo sapiens) (P10635 whole entry, looked up): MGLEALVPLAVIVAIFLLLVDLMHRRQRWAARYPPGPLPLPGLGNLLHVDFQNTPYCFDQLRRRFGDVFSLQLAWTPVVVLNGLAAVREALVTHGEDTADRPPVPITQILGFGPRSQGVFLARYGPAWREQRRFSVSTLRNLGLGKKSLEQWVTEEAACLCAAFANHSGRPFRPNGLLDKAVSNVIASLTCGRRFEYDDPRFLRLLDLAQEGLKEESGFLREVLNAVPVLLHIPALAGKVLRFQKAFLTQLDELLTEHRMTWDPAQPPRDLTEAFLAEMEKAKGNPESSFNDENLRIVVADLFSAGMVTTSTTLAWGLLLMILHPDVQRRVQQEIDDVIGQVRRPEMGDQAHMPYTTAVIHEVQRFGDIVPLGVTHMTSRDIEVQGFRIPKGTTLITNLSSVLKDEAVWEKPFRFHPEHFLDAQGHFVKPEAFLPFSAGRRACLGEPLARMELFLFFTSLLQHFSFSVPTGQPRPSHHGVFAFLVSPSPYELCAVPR
# How it was run: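 Human CYP2D6 (5 nM) with 30 uM Luciferin-ME EGE (at Km) in 100 mM KPO4, compound preincubated 10 min, then NADPH regeneration system for 60 min at room temperature. Luciferin read by luminescence; normalized to 1.43 uM quinidine.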
# [14] = S16 Schwann cell viability assay (CellTiter-Glo assay) (AID 624031);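 also: cellular ATP luminescence as a viability measure; nearly all actives have a fitted effect of over 70% in size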
# How it was run: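 This viability control uses native rat S16 Schwann cells grown in DMEM plus 10% FBS. After a 24 h compound treatment at 37 °C, CellTiter-Glo luminescence reports ATP content, scaled against DMSO-treated and cell-free wells.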
# [15] = test system: CP265; test: qHTS profiling for inhibitors of Plasmodium falciparum proliferation (AID 504749); also: nearly all actives have a fitted effect of over 60% in size; also: potency is read from the fitted curve at half-maximal effect; conditions: P. falciparum in erythrocytes, SYBR Green DNA, 72 h; series mostly up to 12.8 µM
# How it was run: as §1
# [16] = test system: DFO2036; test: as above; conditions: P. falciparum in erythrocytes, SYBR Green DNA, 72 h; series mostly up to 12.8 µM
# How it was run: as §1
# [17] = Confirmation and Secondary Assay for Modulators of Hemoglobin Beta Chain Splicing at IVS2 654 locus (AID 910);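 also: HeLa cells stably carrying EGFP split by mutant beta-globin IVS2-654 intron; per-well total GFP intensity by laser scanning cytometry after 2-day treatment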
# How it was run: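 Readout: per-well total peak green fluorescence (488 nm ex, 500–520 nm em) from objects 5–250 µm, reflecting correct splicing of an EGFP-654 reporter. Compounds were applied for 2 days at 37 °C to overnight-plated HeLa EGFP-654 cells; controls were DMSO and 500 nM IVS2-654 PNA.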
# [18] = Confirmation and Secondary Assay for Modulators of Hemoglobin Beta Chain Splicing at IVS2 705 locus (AID 930);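 also: HeLa cells stably expressing the EGFP-705 splicing reporter; GFP fluorescence per well restored by corrected splicing of the IVS2-705 intron in EGFP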
# How it was run: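 Secondary splice-site specificity test uses HeLa expressing CMV-driven EGFP interrupted by IVS2-705; cells were treated 2 days at 37C with 500 nM antisense PNA as positive control.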
smiles,measurement,setting,value
C[C@@]1(O)CCOC(=O)C1,outcome,[1],inactive
same,outcome,[2],inactive
same,outcome,[3],inactive
C[C@H](CCC(=O)O)[C@H]1CC[C@@H]2[C@@H]3[C@@H](O)C[C@H]4C[C@@H](O)CC[C@@]4(C)[C@H]3CC[C@@]21C,outcome,[1],inactive
same,"activity change, negative = inhibition",[4],14.2%
same,outcome,[3],inactive
same,Potency,[5],inactive
same,Potency,[6],inactive
same,Potency,[7],inactive
same,Potency,[8],inactive
same,Potency,[9],inactive
same,Potency,[10],inactive
same,Potency,[11],inactive
CC#C[C@@]1(O)CC[C@H]2[C@@H]3CCC4=CC(=O)CCC4=C3[C@H](c3ccc(N(C)C)cc3)C[C@]21C,outcome,[1],inactive
same,"activity change, negative = inhibition",[4],15.9%
same,outcome,[3],inactive
COc1cc(OC)c2c(c1Cl)O[C@@]1(C2=O)[C@H](C)CC(=O)C[C@@H]1OC,outcome,[1],inactive
same,outcome,[2],inactive
same,Potency,[12],inactive
CC(C)(C)NC[C@@H](O)COc1ccccc1C1CCCC1,outcome,[1],inactive
same,Potency,[13],2.51 µM (active)
same,Potency,[6],inactive
same,Potency,[7],3.22 µM (active)
same,Potency,[8],3.16 µM (active)
same,Potency,[9],3.61 µM (active)
same,Potency,[10],2.03 µM (active)
same,Potency,[11],0.572 µM (active)
NC(=O)c1cc[n+](CC2=C(C(=O)[O-])N3C(=O)[C@@H](NC(=O)Cc4cccs4)[C@@H]3SC2)cc1,outcome,[1],inactive
same,outcome,[2],inactive
same,outcome,[3],inactive
same,outcome,[14],inactive
same,Potency,[5],inactive
same,Potency,[6],inactive
same,Potency,[8],inactive
same,Potency,[15],inactive
same,Potency,[9],inactive
same,Potency,[16],inactive
same,Potency,[10],inactive
same,Potency,[11],inactive
c1ccc2c(c1)CCC[C@@H]2C1=NCCN1,outcome,[1],inactive
same,outcome,[2],inactive
same,outcome,[3],inactive
same,outcome,[14],inactive
same,Potency,[5],inactive
same,Potency,[7],inactive
same,Potency,[8],inactive
same,Potency,[15],inactive
same,Potency,[9],inactive
same,Potency,[16],inactive
same,Potency,[10],inactive
same,Potency,[11],inactive
CN(C)CCOC(=O)[C@@H](c1ccccc1)C1(O)CCCC1,outcome,[1],inactive
same,outcome,[2],inactive
same,outcome,[3],inactive
same,outcome,[14],inactive
same,Potency,[5],inactive
same,Potency,[7],inactive
same,Potency,[15],inactive
same,Potency,[9],inactive
same,Potency,[16],inactive
same,Potency,[10],inactive
same,Potency,[11],8.49 µM (active)
OCCOCCN1CCN([C@@H](c2ccccc2)c2ccc(Cl)cc2)CC1,outcome,[1],inactive
same,outcome,[2],inactive
same,outcome,[3],inactive
CC(=O)S[C@H]1CC2=CC(=O)CC[C@@]2(C)[C@H]2CC[C@@]3(C)[C@H](CC[C@]34CCC(=O)O4)[C@@H]12,outcome,[1],inactive
same,outcome,[2],inactive
same,outcome,[3],inactive
Clc1ccc([C@H](Cn2ccnc2)OCc2c(Cl)cccc2Cl)c(Cl)c1,outcome,[1],inactive
same,outcome,[14],inactive
same,Potency,[6],inactive
same,Potency,[7],6.42 µM (active)
same,Potency,[15],3.16 µM (active)
same,Potency,[16],3.55 µM (active)
same,Potency,[10],5.1 µM (active)
same,Potency,[11],2.03 µM (active)
Cc1ccsc1/C=C\C1=NCCCN1C,outcome,[1],inactive
same,outcome,[14],inactive
same,Potency,[5],inactive
same,Potency,[6],inactive
same,Potency,[7],inactive
same,Potency,[8],inactive
same,Potency,[15],inactive
same,Potency,[16],inactive
same,Potency,[10],inactive
same,Potency,[11],inactive
Cc1cccc(CN2CCN([C@@H](c3ccccc3)c3ccc(Cl)cc3)CC2)c1,outcome,[1],inactive
same,outcome,[2],inactive
same,outcome,[3],inactive
same,Potency,[13],3.16 µM (active)
same,outcome,[14],inactive
same,Potency,[5],inactive
same,Potency,[7],inactive
same,Potency,[16],inactive
same,Potency,[11],3.22 µM (active)
CN(C)CCO[C@@H](c1ccc(Cl)cc1)c1ccccn1,outcome,[1],inactive
same,outcome,[2],inactive
same,outcome,[3],inactive
NC[C@@H]1O[C@H](O[C@H]2[C@H](O)[C@@H](O[C@H]3[C@H](O)[C@H](N)C[C@H](N)[C@H]3O[C@@H]3O[C@H](CO)[C@@H](O)[C@H](O)[C@@H]3N)O[C@H]2CO)[C@@H](N)[C@H](O)[C@@H]1O,outcome,[1],inactive
same,outcome,[3],inactive
O=C1O[C@@H]([C@@H](O)CO)[C@@H](O)[C@H]1O,outcome,[1],inactive
same,outcome,[2],inactive
same,Potency,[5],inactive
same,Potency,[6],inactive
same,Potency,[7],inactive
same,Potency,[8],inactive
same,Potency,[15],inactive
same,Potency,[9],inactive
same,Potency,[16],inactive
same,Potency,[10],inactive
same,Potency,[11],inactive
CC1(C)S[C@@H]2[C@H](NC(=O)COc3ccccc3)C(=O)N2[C@H]1C(=O)O (tested in a mixture with another compound),outcome,[1],inactive
same,outcome,[2],inactive
same,outcome,[3],inactive
COc1cc(C2Oc3cc(C4Oc5cc(O)cc(O)c5C(=O)C4O)ccc3OC2CO)ccc1O (configuration not stated),outcome,[1],inactive
same,outcome,[2],inactive
same,Potency,[12],inactive
same,Potency,[17],inactive
same,Potency,[18],inactive
C=CCO[C@@H](Cn1ccnc1)c1ccc(Cl)cc1Cl,outcome,[1],inactive
same,outcome,[2],inactive
same,outcome,[3],inactive
CCCC[C@H](CC)CN1CN(C[C@@H](CC)CCCC)CC(C)(N)C1,outcome,[1],inactive
same,"activity change, negative = inhibition",[4],-26.2%
same,outcome,[3],inactive
same,Potency,[13],1.26 µM (active)
same,Potency,[5],inactive
same,Potency,[7],inactive
same,Potency,[8],3.55 µM (active)
same,Potency,[15],inactive
same,Potency,[9],inactive
same,Potency,[10],inactive
